The text below walks through data of PubChem BioAssay (NCI).

Several values for one entry are separate records, joined by “and”; a condition that tells them apart may be missing. Equal entries are not always repeated. The panel holds about 83,000 compounds, 20% with a hit somewhere; the sample as a whole holds those more often.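 Growth was measured after 48 h exposure to one concentration of compound in 96-well plates. Values under 10 count as active.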 Values without a mark were called inactive. Activity calls are given as the source filed them.

Common to all, as to assay: NCI-60 one-dose screen, 48 h (100 = growth as untreated, 0 = no growth, -100 = all killed)
Conditions in all cases: 10 µM unless noted

The subject of assay [1] is MOLT-4 leukemia.
The subject of assay [2] is SR leukemia.
The subject of assay [3] is RPMI-8226 leukemia.
The subject of assay [4] is OVCAR-8 ovarian.
Assay [5] deals with OVCAR-5 ovarian.
Assay [6] relates to OVCAR-4 ovarian.
The test system of assay [7] is SK-OV-3 ovarian.
The subject of assay [8] is IGROV1 ovarian.
Assay [9] deals with OVCAR-3 ovarian.
Assay [10] concerns HS 578T breast.
Assay [11] concerns NCI/ADR-RES ovarian.
In assay [12] the test system is T-47D breast.
Assay [13] deals with BT-549 breast.
Assay [14] relates to MDA-MB-435 melanoma.
In assay [15] the test system is SW-620 colon.
The subject of assay [16] is MCF7 breast.
The subject of assay [17] is HCT-116 colon.
The test system of assay [18] is HCC-2998 colon.
Assay [19] concerns KM12 colon.

For `O=C(CCCN1CCC2(CC1)C(=O)NCN2c1ccccc1)c1ccc(F)cc1`, the growth in [1] was 58.5% and 33%; in assay [2] it was 99.2%; in assay [3], 103% and 74.8%; in assay [4], 91.8% and 76.1%; in [5], -54.6% (active); in assay [6], 103% and 62.4%. For the same compound, the growth in assay [7] was 102% and 111%; in assay [8], 73.6% and 29%; in assay [9] it was 105% and 107%; in [10], 97.1% and 79.2%; in [11], 101% and 65.8%; in assay [12], 45.5% and 23.4%. In addition, the growth is 98.2% and 87.2% in assay [13]; 99.7% and 93.6% in [14]; 84.4% and 68% in assay [15]; 49.6% and 12% in assay [16]; 73.9% and 19.7% in [17]; 104% and 42.3% in assay [18]. In assay [19], the growth is 102% and 86.3%.
Take `CCN(CC)CCn1c(=O)n(C)c2ccccc21`: the growth in assay [1] was 104%; in assay [2], 99.3%; in [3] it was 113%; in assay [4], 101%; in assay [5], 117%; in assay [6], 109%. Moreover, the growth was 106% in assay [7]; 109% in [8]; 106% in assay [9]; 95.5% in [10]; 101% in [11]; 109% in assay [12]. For the same compound, the growth was 124% in assay [13]; 105% in assay [14]; 105% in assay [15]; 102% in assay [16]; 111% in assay [17]; 101% in assay [18]. Further, the growth in assay [19] was 99.8%.
Take `CC1(C)CN=C(NN=C(/C=C/c2ccc(C(F)(F)F)cc2)/C=C/c2ccc(C(F)(F)F)cc2)NC1`: the growth is -59.1% (active) in assay [1]; -57% (active) in [2]; -26.8% (active) in [3]; -64% (active) in assay [4]; -87.5% (active) in assay [5]; -92.3% (active) in [6]. For the same compound, the growth was -7.65% (active) in assay [7]; 22% in [8]; -88% (active) in assay [9]; -38% (active) in assay [10]; -68.4% (active) in [11]; -86.1% (active) in assay [12]. Moreover, the growth is -16.8% (active) in assay [13]; -83.6% (active) in [14]; -52.6% (active) in assay [15]; -99.5% (active) in assay [16]; -85.8% (active) in assay [17]; -86.8% (active) in assay [19].
On to `CO/N=C1\CC[C@]2(C)[C@H]3CC[C@]4(C)C(=O)CC[C@H]4[C@@H]3C[C@@H]3SC(N)=N[C@@]32C1`, for which the growth was 86.1% in [1]; 71.8% in assay [2]; 93.2% in assay [3]; 105% in [4]; 105% in assay [5]; 90.9% in [6]. Moreover, the growth in [7] was 122%; in assay [8], 101%; in assay [9], 85.5%; in assay [10] it was 102%; in assay [11] it was 99.6%; in assay [12], 84.4%. Moreover, the growth is 106% in assay [13]; 91.5% in assay [14]; 106% in assay [15]; 89.1% in [16]; 87.2% in assay [17]; 103% in [18]. In assay [19], the growth was 97.7%.
`CCN1C(=O)NC(=O)C(C)(N2C(=O)c3c(F)c(F)c(F)c(F)c3C2=O)C1=O` (configuration not stated): the growth was -51.3% (active) in [1]; -64.6% (active) in assay [2]; 2.56% (active) in assay [3]; 3.31% (active) in assay [4]; 42.7% in [5]; 1.91% (active) in assay [6]. The growth was 96.9% in [7]; -58.8% (active) in assay [8]; -89.9% (active) in assay [9]; 12.1% in [10]; 17.9% in assay [11]; 23.5% in assay [12]. The growth was 35.9% in assay [13]; 21.6% in assay [14]; -77.9% (active) in assay [15]; 13.3% in assay [16]; -38.8% (active) in [17]; 40.8% in assay [18]. Besides, in [19], the growth is -59.7% (active).
Consider `C(=NC1CCCCC1)=NC1CCCCC1`, for which the growth in assay [1] was 101% and 86.1%; in assay [2] it was 89.5% and 83.7%; in assay [3], 97.6% and 50%; in assay [4], 124% and 77.4%; in assay [5] it was 89.7% and 90.7%; in [6], 107% and 59.9%. Also, the growth is 109% and 91.6% in assay [7]; 108% and 88.4% in assay [8]; 117% and 73% in [9]; 91.8% in assay [10]; 111% and 75.5% in assay [11]; 104% and 14.6% in [12]. The growth in assay [13] was 113% and 91.1%; in assay [14], 101% and 88.4%; in [15], 106% and 88.6%; in assay [16], 100% and 87.2%; in assay [17], 93.6% and 81.4%; in assay [18], 105% and 87.7%. Also, the growth in assay [19] was 109% and 95.7%.
As for `CC(=O)Nc1nc2c(s1)C1=CC[C@H]3[C@@H]4CC[C@H](OC(C)=O)[C@@]4(C)CC[C@@H]3[C@@]1(C)CC2`, the growth in [1] is 82.9%; in assay [2], 21.5%; in assay [3] it was 30.8%; in [4], 70.8%; in assay [5] it was 92.7%; in assay [6], 69.4%. Moreover, the growth in assay [7] is 68.4%; in [8], 62.5%; in [9] it was 20.1%; in assay [10] it was 39%; in assay [11] it was 43.4%; in assay [12] it was 74.3%. Moreover, the growth in assay [13] is 39.2%; in [14], 4.51% (active); in assay [15] it was 43.3%; in assay [16], 44.1%; in assay [17] it was 39.8%; in assay [18], 93.7%. In assay [19], the growth is 50.8%.
As for `O=NN1CCCCC1`, the growth is 115% in assay [1]; 106% in assay [2]; 114% in assay [3]; 111% in assay [4]; 104% in [5]; 110% in assay [6]. For the same compound, the growth in assay [7] was 107%; in assay [8], 116%; in [9], 112%; in assay [10], 97.3%; in assay [11], 110%; in assay [12], 102%. Moreover, the growth in [13] was 104%; in assay [14], 118%; in assay [15], 107%; in [16], 90.8%; in assay [17], 108%; in assay [19] it was 104%.
Regarding `O=C1CN2CCC1CC2`, the growth in assay [1] is 100%; in assay [2], 100%; in [3], 109%; in assay [4], 106%; in [5], 101%; in assay [6], 109%. The growth in assay [7] is 105%; in [8], 108%; in [9] it was 107%; in [10], 101%; in [11], 113%; in assay [12], 91.1%. Besides, the growth in assay [13] was 94.5%; in [14], 102%; in [15] it was 106%; in assay [16], 103%; in assay [17], 100%; in [18], 124%. Further, in assay [19], the growth is 102%.
For `CC[C@H](C)[C@H](NC(=O)[C@H]1CCCCN1C)C(=O)N(C)[C@H](C(=O)NC12CC(C(=O)N[C@@H](Cc3ccccc3)C[C@H](C)C(=O)OC)(C1)C2)C(C)C`, the growth is 104% in assay [1]; 114% in assay [2]; 108% in assay [3]; 96.8% in assay [4]; 98.4% in [5]; 90.8% in assay [6]. Also, the growth is 104% in assay [7]; 105% in assay [8]; 101% in assay [9]; 118% in assay [10]; 103% in assay [11]; 85.7% in assay [12]. For the same compound, the growth is 101% in [13]; 108% in assay [14]; 107% in assay [15]; 96.4% in [16]; 99.5% in assay [17]; 109% in assay [18]. In assay [19], the growth is 104%.
As for `CC(C)CCC1C(=O)NC(=O)NC1=O`, the growth in assay [1] was 99.1%; in [2], 93.5%; in assay [3] it was 113%; in assay [4] it was 98.4%; in assay [5], 107%; in assay [6] it was 99.2%. For the same compound, the growth was 88.2% in assay [7]; 96% in [8]; 101% in assay [9]; 96.6% in [10]; 105% in assay [11]; 78.6% in [12]. The growth in assay [13] was 100%; in assay [14], 99.7%; in [15] it was 91.8%; in [16] it was 88.8%; in [17], 98.1%; in [18], 107%. In assay [19], the growth was 98.5%.
Take `CCN1C(=O)CC(=O)N(CC)C1=S`: the growth is 109% in [1]; 101% in assay [2]; 104% in [3]; 109% in [4]; 85.7% in assay [5]; 89.9% in assay [6]. In addition, the growth in assay [7] was 99.7%; in assay [8] it was 98.5%; in assay [9], 112%; in assay [10] it was 102%; in [11], 73.9%; in assay [12], 98.1%. The growth was 94.5% in assay [13]; 105% in [14]; 108% in [15]; 100% in assay [16]; 93.8% in assay [17]; 106% in assay [19].
For the compound `O=C(CBr)OCCOC(=O)CBr`, the growth was 64.1% in assay [1]; 8.37% (active) in assay [2]; 33.8% in assay [3]; 93.7% in assay [4]; 117% in [5]; 38.3% in [6]. In addition, the growth is 133% in assay [7]; -45.8% (active) in assay [8]; 87.5% in [9]; 3.4% (active) in assay [10]; 99.9% in assay [11]; 79.5% in assay [12]. The growth in assay [13] was 65.4%; in [14], 91.6%; in assay [15], 58.1%; in [16], 68.5%; in assay [17], 69.2%; in [18], 110%. Further, the growth in assay [19] is 99.5%.
As for `O=C1C=C(N2CC2)c2ccccc2C1=O`, the growth was 5.2% (active) in assay [1]; 0.0144% (active) in [2]; 40.5% in assay [3]; 73.2% in assay [4]; 123% in assay [5]; 96.1% in [6]. For the same compound, the growth in assay [7] is 76%; in assay [8], 70.7%; in [9], 83.3%; in assay [10], 107%; in [11] it was 62.7%; in assay [12], 75.5%. In addition, the growth in assay [13] was 71.5%; in assay [14], -78.8% (active); in assay [15], 68.4%; in [16] it was 41.5%; in [17] it was 63.4%; in [18], 94%. For the same compound, in assay [19], the growth was 81.9%.
Turning to `C/C(=C(\c1ccc(OCCN2CCOCC2)cc1)c1ccc(OC(=O)Cc2ccccc2)cc1)c1ccc(Cl)cc1`, the growth is 56.3% in assay [1]; 114% in assay [2]; 57.6% in [3]; 97.7% in [4]; 95.2% in assay [5]; 98.5% in assay [6]. The growth is 110% in [7]; 106% in assay [8]; 95.8% in [9]; 104% in assay [10]; 95.8% in assay [11]; 78% in [12]. Moreover, the growth is 91.1% in assay [13]; 91.4% in [14]; 98.6% in assay [15]; 83.5% in assay [16]; 75.7% in assay [17]; 88.4% in assay [18]. For the same compound, the growth in [19] is 99.3%.
